RN4220 kill – kills Staphylococcus aureus RN4220 | S. aureus RN4220 growth, OD600, 16 h | inhibition, % (concentration not given with the values) | 0.33% of 330,000 active; in the data active means inhibition above about 85%;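 further: plate controls were untreated cells for no effect and reference antibiotic for full effect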
Mtb hypoxia inh – reduces hypoxia-regulated biosensor signal in M. tuberculosis; M. tuberculosis hypoxia-regulated fluorescent reporter, fluorescence; fluorescence inhibition, % (test concentration not listed); 0.1% of 300,000 active; in the data active means fluorescence inhibition mostly above about 23%, no sharp cut-off; inactive means mostly below about 17%
Sa ugtP lethal – compounds lethal to S. aureus RN4220 ugtP deletion mutant | growth inhibition, % (no concentration beside the values) | 0.54% of 330,000 active | OD600 growth, 16 h | AID 1259309; in the data active means growth inhibition above about 68%;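 further: plate controls were untreated wells for no effect and antibiotic for full effect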
PriA SSB inh – inhibitors of Klebsiella pneumoniae PriA binding to SSB C-terminal tail. 0.6% of 430,000 active. AlphaScreen SSBct-PriA binding, biotinylated peptide. inhibition, % at 33 µM; in the data active means inhibition mostly above about 37%, no sharp cut-off; inactive means mostly below about 20%;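 further: plate controls were negative control peptide for no effect and reference peptide for full effect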
* marks the source's active call; other numbers are inactive results; nt = not tested or not shown. Sampled rows, rich in hits. Any-hit rate of the full collection: about 1.1%.

SMILES	RN4220 kill	Mtb hypoxia inh	Sa ugtP lethal	PriA SSB inh
Cc1ccc(C(=O)NC(=S)Nc2ccc(N3CCOCC3)cc2)cc1C	1	22	25	19
O=[N+]([O-])c1ccc(C=NNC(=S)Nc2ccc(Cl)cc2Cl)s1	nt	nt	nt	0
COc1cccc(C(=O)NC(=S)Nc2ccccc2N2CCCC2)c1	-3	13	91*	10
COc1ccc(OC)c(/C=N/Nc2nnc3c(n2)[nH]c2c(C)cccc23)c1	nt	nt	nt	12
O=C(Cn1nc(-c2nn(CC(=O)c3ccccc3)c3[n+]2CCCCC3)[n+]2c1CCCCC2)c1ccccc1	2	14	6	-10
CC(=O)c1cccc(NC(=O)c2onc(C)c2Cl)c1	2	6	3	115*
Cc1ccnc(Nc2nc(-c3ccccn3)cs2)c1	nt	nt	nt	147*
O=C(Nc1ccc(C(=O)Nc2nc(-c3ccccn3)cs2)cc1)NC1CC1	nt	nt	nt	93*
O=C(NCc1cc(-c2cccs2)on1)c1c(F)cccc1F	nt	nt	nt	-2
CC(C)CC(=O)NC(=S)Nc1ccc(S(=O)(=O)NC(C)(C)C)cc1	3	-3	87*	-9
CC(=O)OCC1OC(Oc2ccccc2Cl)C(OC(C)=O)C(OC(C)=O)C1OC(C)=O (configuration not stated)	nt	nt	nt	-10
O=c1[nH]c(SCCc2ccccc2)nc2c1cnn2CCO	nt	nt	nt	-9
CN1NC(c2cccs2)C2C(=O)N(Cc3ccccc3)C(=O)C21 (configuration not stated)	nt	nt	nt	-19
CC(C)C1OC2c3cccc4cccc(c34)C2N1c1ccccc1 (configuration not stated)	-3	1	90*	-12
O=[N+]([O-])c1cccnc1Sc1ccc(Cl)cc1	-2	14	1	52*
O=C(CSc1nnc(-c2ccc3c(c2)OCO3)o1)Nc1ncc(C(F)(F)F)cc1Cl	75	3	97*	1
Cc1cc(O)c(C(C)C)cc1N=Nc1ccccc1C(=O)O	4	51*	3	13
CSc1ccccc1-c1nnc(NC(=O)CCSc2ccccc2)o1	nt	nt	nt	9
CC(C)CNC(=O)C(=O)NCCCc1ccc(N(C)C)cc1	nt	nt	nt	-6
O=C(Nc1ccc(SCc2cccc(Cl)c2)nn1)C1CC1	nt	nt	nt	5
CC(=O)N1N=C(c2cccc(NS(C)(=O)=O)c2)CC1c1cn(-c2ccccc2)nc1-c1ccccc1 (configuration not stated)	nt	nt	nt	0
Cc1cc2cc(CNC(=O)Nc3c[nH]c4ccccc34)ccc2[nH]1	nt	nt	nt	33*
COC(=O)c1ccc(-c2ccco2)n1Cc1nc(-c2ccc(OC)c(OC)c2)oc1C	-12	5	12	24
Cc1cc(C(F)F)nn1CC(=O)NC1CCCC1	nt	nt	nt	-13
COc1ccc(-c2sc(Nc3ccccc3)n[n+]2-c2ccc(F)cc2)c(C)c1C	-3	1	-43	42*
SMILES	RN4220 kill	Mtb hypoxia inh	Sa ugtP lethal	PriA SSB inh
COc1ccccc1N1CCN(Cc2ccc(O)c3ncccc23)CC1	7	-6	-2	73*
CCCCCCCCCCCCCCCC(O)C(N)CO (configuration not stated)	100*	4	100*	-14
COCCN1CCCc2ccc(NS(=O)(=O)c3c(C)c(C)c(C)c(C)c3C)cc21	nt	nt	nt	38*
Cc1cc(C(=O)Nc2nc(-c3ccccn3)cs2)c(C)o1	nt	nt	nt	82*
COc1ccc(OC)c(Nc2nc(CC(=O)O)cs2)c1	nt	nt	nt	-5
CC(=O)NNC(=O)c1[nH]c2ccc(Cl)cc2c1-c1ccccc1	5	-7	-9	2
O=C(Cc1csc(Nc2ccccc2)n1)N1CCN(Cc2ccc3c(c2)OCO3)CC1	nt	nt	nt	2
Cc1cccc(OCCn2cnc(Cl)c2Cl)c1	2	2	5	40*
O=C(Nc1nc(-c2ccccc2)cs1)NC1CCCCC1	-3	-2	-32	-7
O=C(c1cccs1)N(Cc1cnc2ccccn12)C1CC1	nt	nt	nt	-9
COC(=O)c1cc(OCC(=O)NCc2ccc3c(c2)OCO3)c2cc(F)ccc2n1	nt	nt	nt	-6
COc1ccccc1C(=O)NC(=S)NNC(=O)c1sc2ccccc2c1Cl	100*	-10	98*	-13
COc1cc(OC)c2c(-c3ccccc3)cc(=O)oc2c1C(CCN1CCCC(C)C1)c1ccc(N(C)C)cc1 (configuration not stated)	-5	nt	-42	97*
O=Cc1ccc2cccnc2n1	6	-3	2	-4
COc1ccc(OC)c(Nc2nc(CC(=O)NCc3ccccc3Cl)cs2)c1	nt	nt	nt	22
CC1CC(=NNc2ccc(S(N)(=O)=O)cc2[N+](=O)[O-])CC(C)(C)C1 (configuration not stated)	-9	6	19	52*
CCCCN(C)S(=O)(=O)c1ccc(C(=O)Nc2nnc(-c3cccs3)o2)cc1	104*	nt	97*	nt
FC(F)(F)c1ccc(CSc2nccn2-c2ccccc2)cc1	4	nt	9	48*
CN1CCN(c2ccc(NC(=S)NC(=O)c3cccc4ccccc34)cc2)CC1	4	4	95*	30
COc1ccc2nc(N3C(=O)/C(=C/c4ccccc4)NC3=S)sc2c1	0	1	92*	6
Cc1ccccc1-c1nc(CS(=O)CC(=O)NC(C)CCc2ccccc2)c(C)o1 (configuration not stated)	-4	-11	-9	60*
O=C(CCS(=O)(=O)c1ccccc1)Nc1nc(-c2ccccn2)cs1	19	-6	7	34
O=C(NC(Cc1ccccc1)C(=O)CCl)OCc1ccccc1 (configuration not stated)	101*	-7	100*	nt
Cc1cc(C)c2nc(N3C(=O)C(=O)C(=C(O)c4ccncc4)C3c3ccc(Br)cc3)sc2c1 (configuration not stated)	nt	nt	nt	-11
O=C(COc1ccccc1)N1CCC(n2ccnn2)CC1	nt	nt	nt	-17
SMILES	RN4220 kill	Mtb hypoxia inh	Sa ugtP lethal	PriA SSB inh
c1ccc(-c2noc(-c3ccco3)n2)nc1	4	5	10	-19
CCCCCCc1ccc(-c2ncc(N)cn2)cc1	5	5	100*	0
CCC(C(=O)NCC(O)c1cccs1)c1ccccc1 (configuration not stated)	nt	nt	nt	-12
CN(C)S(=O)(=O)c1cccc(NC(=S)Nc2cc(Cl)cc(Cl)c2)c1	100*	9	100*	-4
COc1ccc(OC)c(NC(=S)Nc2ncccc2C)c1	nt	nt	nt	105*
Cc1cc(C)c(O)c(CN(C)Cc2cc(Cl)cc(Cl)c2O)c1	100*	2	86*	-7
COc1ccc(-n2nnnc2CNC(=O)C(=O)c2c[nH]c3ccccc23)cc1	1	2	0	6
CCCCn1c(=O)c(C(=O)Nc2ccccn2)c(O)c2ccccc21	5	-3	-9	-8
CCN(CC)c1ccc(C=NNS(=O)(=O)c2ccc(C)c([N+](=O)[O-])c2)cc1	-2	-10	-4	39*
COc1ccc(Nc2nc3c(C)cccn3c(=O)c2/C=N\Nc2ccccc2)cc1	nt	nt	nt	3
O=C(Cc1ccccc1)NC(O)C(Cl)(Cl)Cl (configuration not stated)	nt	nt	nt	8

Bioassay records (PubChem)
